This is a sample that favours compounds with a hit; in the whole collection about 2.7% have one here.
Neddyl block = blocks human cullin neddylation. calls only at 25 µM. AID 651699. P61081+Q13564. TR-FRET cullin neddylation, biochemical. hit rate 0.58% among 360,000; in the data active = inhibition above about 36%
Target sequence (P61081 whole entry, looked up): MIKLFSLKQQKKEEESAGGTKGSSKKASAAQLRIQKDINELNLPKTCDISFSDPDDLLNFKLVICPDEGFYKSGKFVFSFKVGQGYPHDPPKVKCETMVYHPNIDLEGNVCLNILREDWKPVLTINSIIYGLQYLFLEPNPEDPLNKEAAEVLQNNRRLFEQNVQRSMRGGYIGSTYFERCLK
Target sequence (Q13564 whole entry, looked up): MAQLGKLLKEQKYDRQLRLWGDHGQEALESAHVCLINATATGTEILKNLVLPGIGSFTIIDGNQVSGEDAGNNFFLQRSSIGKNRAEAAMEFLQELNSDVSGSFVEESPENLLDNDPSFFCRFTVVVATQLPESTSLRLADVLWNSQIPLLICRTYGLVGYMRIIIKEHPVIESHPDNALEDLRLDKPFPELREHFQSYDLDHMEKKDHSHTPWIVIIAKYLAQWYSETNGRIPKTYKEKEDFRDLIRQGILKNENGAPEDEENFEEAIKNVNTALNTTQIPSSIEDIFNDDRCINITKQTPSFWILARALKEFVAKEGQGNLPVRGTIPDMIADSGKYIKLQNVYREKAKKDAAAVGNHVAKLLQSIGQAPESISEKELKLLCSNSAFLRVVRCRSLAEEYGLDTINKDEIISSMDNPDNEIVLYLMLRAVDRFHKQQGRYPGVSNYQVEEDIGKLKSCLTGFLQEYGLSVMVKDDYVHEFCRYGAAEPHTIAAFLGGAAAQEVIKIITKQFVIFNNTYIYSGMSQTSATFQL
FAS TE block = inhibitors of human fatty acid synthase thioesterase domain; P49327; inhibition, % at 15 µM; recombinant FAS-TE, OMFH fluorogenic substrate, fluorescence endpoint; hit rate 0.67% among 360,000; AID 602261;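 active = compounds whose normalised, plate-corrected inhibition of enzyme fluorescence in the single-dose primary screen is 50% or more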
KLK7 zymogen act = activators of human kallikrein-7 zymogen. P49862. purified proKLK7, EDANS-DABCYL substrate fluorescence; 100% is mature enzyme control, 0% vehicle. activation, % at 7 µM. hit rate 0.9% among 370,000;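 active = activation above the mean of all tested compounds plus 3 SD, computed per campaign excluding outliers beyond control limits, cut at about 13% in these data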
PfGluPho inh = PfG6PD (Plasmodium falciparum) enzyme inhibition | PfGluPho enzyme, NADPH resazurin-diaphorase fluorescence | inhibition, % at 20 µM | hit rate 0.78% among 350,000 | AID 504690;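 active = inhibition reaching at least a set limit at 20 µM in the primary screen, cut at about 59% in these data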
PfG6PD confirm = PfG6PD inhibition, single-dose confirmed; shares compounds with PfGluPho inh; recombinant PfGluPho, NADPH-diaphorase-resazurin fluorescence; inhibition, % at 20 µM; hit rate 34% among 2,400;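 active = inhibition of at least 50% at 20 µM in any single replicate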
Diaph ctr 10uM = counter-screen for P. falciparum G6PD inhibitors: diaphorase inhibitors, oxidizers; hit rate 39% among 820; inhibition, % at 20 µM; diaphorase-coupled resazurin reduction, fluorescence, NADPH 10 uM; shares compounds with PfGluPho inh;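 active = average inhibition reaching 50% or more with the compound at 20 µM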;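 note: resorufin red fluorescence formed as diaphorase reduces resazurin using NADPH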
Diaph ctr 30uM = diaphorase inhibition or oxidation at 30 uM NADPH. shares compounds with PfGluPho inh. Diaphorase/resazurin coupled assay, resorufin fluorescence. inhibition, % at 20 µM. hit rate 29% among 820. AID 504863;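 active = inhibition averaging 50% or more, tested at 20 µM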
Numbers stand for hits; - = inactive; . = not tested or not shown; + = active, no number.

SMILES	Neddyl block	FAS TE block	KLK7 zymogen act	PfGluPho inh	PfG6PD confirm	Diaph ctr 10uM	Diaph ctr 30uM
CCOc1ccccc1C(=O)Nc1cc(Cl)ccc1O	-	-	-	67	-	.	.
COC(=O)[C@]12C[C@H](CC(=O)N3CCN(C(=O)C4CC4)CC3)C(=O)N(Cc3cccc4ccccc34)C1=C[C@H](C1CCCC1)O[C@@H]2C	.	.	-	.	.	.	.
CCc1cc(-c2n[nH]c(C)c2-c2nc3ccccc3n2C)c(O)cc1O	-	-	-	61.1	48.6	-	-
Cc1nc2ccc(C(=O)N3CCN(C(=O)C(Cl)Cl)CC3)cc2n1C1CCCC1	.	.	-	.	.	.	.
CC1(C)CN(c2ccccc2)N(C(=O)c2ccc(C#N)cc2)C1=O	-	-	-	95	68	-	-
COc1ccc(CC(=S)N2CCOCC2)cc1	-	-	-	66	-	.	.
Cc1nc(SCC(=O)c2ccc(F)cc2)n[nH]1	-	-	-	63	-	.	.
COCCOCCn1c(/C=C/c2ccccc2)nc2ccccc21	.	-	-	63	-	.	.
CCC(=O)OCOc1ccc(/C=C2/CCC(CN(C)C)C2=O)cc1 (stereo not given)	-	-	-	84	56	-	-
CCn1c(=O)n(CC(=O)N2CCN(C(C)=O)CC2)c(=O)c2ccccc21	.	.	-	.	.	.	.
COc1ccccc1C(=O)Nc1cc(Cl)ccc1O	-	-	-	-	.	.	.
CN(C)S(=O)(=O)c1cccc(-n2sc3ccccc3c2=O)c1	-	-	-	115	111	-	-
COc1ccc(S(=O)(=O)Nc2c(C(=O)O)[nH]c3ccc(OC)cc23)c(OC)c1	-	-	-	67	-	.	.
COC(=O)CCC(=O)OC1(C)C(=O)C2=CN(c3ccccc3)C(c3ccc(OC)cc3)=CC2=C(Br)C1=O (stereo not given)	-	-	-	73.2	73.9	50.0	-
Cc1ccc(-c2cc(C(=O)NN=Cc3ccc(-c4ccccc4)cc3)[nH]n2)cc1	.	.	-	.	.	.	.
Cc1ccc(NC(=O)Cn2sc3nc(C)cc(C)c3c2=O)c(Cl)c1	-	-	-	100	76	-	-
CCCn1c(=N)n(CC(=O)c2ccc([N+](=O)[O-])cc2)c2ccccc21	-	-	-	73	-	.	.
CN(O)/C=c1/ccc2c(n1)C(=O)C=CC=2	-	-	-	68	58	-	-
O=C1Nc2cc(C(=O)NCCCN3CCCC3)ccc2S/C1=C/c1cccc(Cl)c1	-	-	-	61	79	-	-
O=C(Cn1nnc(-c2ccc(N3CCOCC3)cc2)n1)c1cccc(F)c1	.	.	-	.	.	.	.
CCCCn1c(SCC(=O)Nc2cccc(OC)c2)nc2ccc(N3CCOCC3)cc2c1=O	.	-	-	-	.	.	.
S=c1cnc2ccccc2[nH]1	-	-	-	64	-	.	.
Cc1nc2scc(-c3ccccc3)c2c(=O)n1N=C1C=CC(=O)C=C1	.	.	-	113	111	95	89
Clc1nssc1=Nc1nncs1	-	-	-	100	82	-	-
CCOc1ccccc1/C=N/NC(=O)c1c(C)nc2ccc(Br)cn12	-	-	-	122.6	97.7	93.2	97.3
SMILES	Neddyl block	FAS TE block	KLK7 zymogen act	PfGluPho inh	PfG6PD confirm	Diaph ctr 10uM	Diaph ctr 30uM
O=C(Nc1sc2c(c1C(=O)O)CCCC2)c1cccc(Cl)c1	-	-	-	62	-	.	.
CCC1(CC)Cc2ccccc2C(N)=C1C#N	-	-	-	61	49	50	-
c1ccc2cc(Cn3ccc4ccc(-c5ccc6cc[nH]c6c5)cc43)ccc2c1	.	.	-	.	.	.	.
O=C(CSCc1ccccc1)N/N=C/c1ccccc1OCc1ccccc1	-	-	-	63	-	.	.
Cc1ccc(-c2c(C(=O)N/N=C/c3sccc3C)nnn2-c2nonc2N)cc1	-	-	-	87.6	-	.	.
COc1ccc(/C=N/Nc2cc(C)nc3c(C)cccc23)cc1	+	-	-	76	-	.	.
O=C(NC1CCCCN(Cc2ccc(Cl)cc2)C1=O)c1cccc([N+](=O)[O-])c1 (stereo not given)	.	.	-	.	.	.	.
COc1ccc(-c2cc(N3CCCC3)n3ncnc3n2)cc1	-	-	-	-	.	.	.
CC(C)COc1ccc(C(=O)Nc2sc3c(c2C(=O)O)CC(C)(C)OC3)cc1	.	-	-	-	.	.	.
COc1ccc2c(C)cc(Sc3nnnn3-c3ccccc3)nc2c1	-	-	-	60	-	.	.
CCOc1ccc(S(=O)(=O)NCc2ccccc2)cc1C(N)=O	-	-	-	-	.	.	.
CC1(C)CC2(CC(c3ccccc3F)c3ccc(O)c(O)c3O2)NC(=S)N1 (stereo not given)	-	-	-	66	70	-	-
CN(C)c1ccc(C(=O)NCc2ccc3c(c2)OCO3)cc1	-	-	-	-	.	.	.
C[n+]1cccc2c(Br)ccc([O-])c21	-	-	-	114	-	.	.
O=C(Nc1nc2ncccn2c1-c1ccc(C(F)(F)F)cc1)C1CC1	.	.	-	.	.	.	.
COCCCOc1cc(NCc2ccccc2)c2ncn(C(C)C)c2c1	-	-	-	-	.	.	.
COc1cc(C(=O)O/N=C2/C=C(C)C(=O)C=C2C)cc(OC)c1OC	-	-	-	61	57	-	-
NS(=O)(=O)c1ccc(CCNC(=O)COC(=O)c2cc([N+](=O)[O-])ccc2N2CCOCC2)cc1	-	-	-	-	.	.	.
CSc1nc2c(c(=O)[nH]1)CCCC2	-	-	-	-	.	.	.
CCN1C(=O)[C@H]2[C@@H](c3ccc(-c4cccc(Cl)c4)c(OC)c3)N[C@@](Cc3ccccc3)(C(=O)OC)[C@H]2C1=O	-	-	-	-	.	.	.
CCn1c(SCc2c(F)cccc2F)nc2sc3c(c2c1=O)CCCC3	.	.	-	.	.	.	.
CN(C(=O)[C@@H](C1CC1)[C@@H](O)c1ccc(Cl)cc1)c1ccccc1	.	.	-	.	.	.	.
COc1ccccc1-c1oc2ccccc2c1-c1ccc2cc[nH]c2c1	.	-	-	63	-	.	.
Cc1c(C(=O)Nc2ccncc2)sc2nc(-c3ccccc3)cn12	-	-	-	78	-	.	.
COc1ccc(/C=C/c2nc3ccccc3n2Cc2ccc(OC)c(OC)c2)cc1	-	-	-	66	49	-	-
SMILES	Neddyl block	FAS TE block	KLK7 zymogen act	PfGluPho inh	PfG6PD confirm	Diaph ctr 10uM	Diaph ctr 30uM
O=C(O)c1cc(O)c2c(c1)[C@@H]([C@H]1c3cc(C(=O)O)cc(O)c3C(=O)c3c(O[C@@H]4O[C@H](CO)[C@@H](O)[C@H](O)[C@H]4O)cccc31)c1cccc(OC3O[C@H](CO)[C@@H](O)[C@H](O)[C@H]3O)c1C2=O (stereo not given in full)	-	-	-	69	-	.	.
Cc1cc(C)c2c(=O)n(CC(=O)Nc3ccc(Cl)cc3)sc2n1	-	-	-	112	96	-	-
CCOC(=O)[C@]12CCCC=C1N(CCCOC)C(=O)[C@@H]2CC(=O)NCc1cccc(C(F)(F)F)c1	.	.	-	.	.	.	.
CCC(=O)OC1(C)C(=O)C2=COC(c3ccc(OC)cc3)=CC2=C(Br)C1=O (stereo not given)	-	-	-	-	.	.	.
CC(=O)C1=C(C)N(Cc2ccc(Cl)cc2)C(=S)NC1c1ccccc1 (stereo not given)	.	.	-	.	.	.	.
COc1ccc(NC(=O)N2c3ccccc3C(C)=CC2(C)C)cc1	-	-	-	-	.	.	.

Screening data as filed in PubChem BioAssay.
